# Source: PubChem BioAssay
# KDM4E inh: JMJD2E (human) inhibition | B2RXH2 | JMJD2E catalytic domain, FDH-coupled NADH fluorescence (FDH is formaldehyde dehydrogenase) | Potency, µM (highest dose often 57.1 µM), inactives show at the highest dose activity change, negative = inhibition, most hits filed as inhibitors | 230,000 tested, 1.6% active; active means well fitted inhibition curve with a large enough effect, not every such curve was filed as active; inconclusive means small, poorly fitted or top-dose-only effect, or another doubt; inactive means no such curve, though single readings can be large or run the other way;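 further: potency means the concentration at half of the fitted maximal effect; 0% = wells with enzyme and -100% = buffer wells without enzyme; nearly all actives have a fitted effect of over 50% in size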
# PNC inhibitor: perinucleolar compartment assembly inhibition | PC3M PTB-GFP, PNC prevalence imaging, 16 h; active compounds read low | activity change (PNC), negative = inhibition, % at 10 µM | 140,000 tested, 3.1% active | AID 2417;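 active means readout at or below -70, meaning at least 70% loss of cells showing the perinucleolar compartment, a nuclear body marking cancer cells; inconclusive means readout between -30 and a set limit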;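 further: plate controls were DMSO wells for no effect and camptothecin positive control wells for full effect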
#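 Read-out is percentage of cells bearing a perinucleolar compartment, from automated 20x imaging of fixed, Hoechst-stained PC3M PTB-GFP cells. Cells were seeded 4 h, then exposed 16 h to compound (23 nl of library stock) in duplicate plates.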
# Tau fluor counter: counter-screen for tau fibril formation inhibitors; tau K18 P301L Alexa594 fluorescence, heparin fibrillization; Potency, µM (top dose mostly 57.7 µM), for inactives: at the top dose activity change, negative = decrease; 280,000 tested, 0.93% active; AID 1463; further: potency means the concentration at half of the fitted maximal effect; nearly all actives have a fitted effect of over 55% in size
#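 Human K18 P301L tau (15 uM unlabeled plus 0.24 uM Alexa 594-labeled, final) in 100 mM sodium acetate pH 7 was mixed with compound and 20 uM heparin and incubated 6 hr at 37 C.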
# Tau fibril FP: inhibitors of human tau fibril formation. P10636. K18 P301L tau heparin fibrillization, Alexa594 FP, 6 h. Potency, µM (highest dose often 57.7 µM), for inactives: top-dose activity, negative = inhibition, actives largely listed as inhibitors. 280,000 tested, 0.39% active; further: potency means the concentration at half of the fitted maximal effect; nearly all actives have a fitted effect of over 55% in size
# Target sequence (P10636 561-689 P618L limits assumed): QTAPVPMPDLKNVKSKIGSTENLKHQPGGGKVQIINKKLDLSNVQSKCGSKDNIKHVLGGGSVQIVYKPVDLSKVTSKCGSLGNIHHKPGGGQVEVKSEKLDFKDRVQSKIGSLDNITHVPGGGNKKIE
#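 Recombinant K18 P301L […], labeled with Alexa 594 at 0.24 uM over 15 uM unlabeled; heparin inducer 20 uM final; 37 C, 6 hr; FP endpoint.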
# Tau ThT inhib: inhibitors of human tau fibril formation, thioflavin T binding; P10636; recombinant tau K18 P301L (four-repeat tau fragment), heparin-induced fibrillization, ThT fluorescence; Potency, µM (highest dose often 57.4 µM), for the others: at the highest dose activity, negative = inhibition, usual class: inhibitors; 270,000 tested, 2.1% active; AID 1460; further: potency means the concentration at half of the fitted maximal effect; nearly all actives have a fitted effect of over 55% in size
#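 In this qHTS, human K18 P301L tau is incubated with compound and heparin for 6 hr at 37 C, and Thioflavin T fluorescence then reports fibril load.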
# NPSR antagonist: antagonists of human neuropeptide S receptor cAMP signaling | Q6W5P4 | CHO-NPSR cells, cAMP TR-FRET, antagonist mode | Potency, µM (series often up to 38.3 µM), for the others: at the highest dose activity change, negative = inhibition, most hits filed as inhibitors | 220,000 tested, 1% active; further: potency means the concentration at half of the fitted maximal effect; nearly all actives have a fitted effect of over 50% in size
# Target sequence (Q6W5P4 whole entry, looked up): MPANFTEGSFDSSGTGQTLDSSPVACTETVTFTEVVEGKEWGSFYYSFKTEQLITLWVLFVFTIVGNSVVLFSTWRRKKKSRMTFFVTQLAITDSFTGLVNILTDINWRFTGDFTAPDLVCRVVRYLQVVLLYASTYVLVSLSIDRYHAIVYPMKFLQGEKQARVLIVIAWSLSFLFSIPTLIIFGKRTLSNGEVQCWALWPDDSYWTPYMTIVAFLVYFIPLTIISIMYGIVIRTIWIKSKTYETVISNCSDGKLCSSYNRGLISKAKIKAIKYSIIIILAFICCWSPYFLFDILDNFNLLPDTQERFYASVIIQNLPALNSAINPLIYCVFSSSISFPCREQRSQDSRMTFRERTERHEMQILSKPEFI
# Active calls of the source: *; ? = inconclusive; / = no result given; ! = repeats disagree; [ ] = remark or other dose. Shown are actives, neighbours in structure and some others; about 5.1% of the full set was active somewhere. Unless noted, the call rests on the fitted dose curve; in most records, active means well fitted curve in the direction sought with a large enough effect; inconclusive means small, poorly fitted or top-dose-only effect, or another doubt; inactive means no such curve, though single readings can be large; an effect the other way counts as inactive or inconclusive. Unless noted, on the % scale 0 is the no-effect control and ±100 the full control effect.
SMILES,KDM4E inh,PNC inhibitor,Tau fluor counter,Tau fibril FP,Tau ThT inhib,NPSR antagonist
CCN(CC)C(=O)Cn1c(=O)n(-c2ccc(Cl)cc2)c(=O)c2c3c(sc21)CCC3,/,/,-2%,-2%,-1%,/
O=C(OC1CCCCC1)c1ccc2c(c1)C1C=CCC1C(C(=O)O)N2 (centres undefined),-21%,?,-21%,-2%,?,-12%[46.1 µM]
COc1cc(/C=N/N(C)c2ccccc2)cc(Cl)c1O,-2%,?,14µM*[quencher],?,?,23%[46.1 µM]
CCc1ccc(S(=O)(=O)/N=C2/C=C(Sc3ncn[nH]3)C(=O)c3ccccc32)cc1,3.5µM*,-123*,?,11µM*,4µM*,10µM*
COc1ccc(OC)c(/C=N/N(C)c2ccccc2)c1,3%,20,11µM*[quencher],5%,13µM*,-4%[46.1 µM]
COC(=O)C1C(=O)c2c([nH]c(C(=O)OCC3CCCO3)c2C)CC1C (centres undefined),1%,13,1%,9%,-7%,13µM*
COc1ccc(C2=C(C)C(=O)N(Cc3ccc(C(=O)Nc4cc(C)ccc4C)cc3)S2(=O)=O)cc1,/,/,-12%,1%,2%,/
N#C/C(=C\c1ccc(N2CCOCC2)o1)c1ccccc1,?,-90*,?,?,14µM*,?
COc1ccccc1NC(=O)C1=C(C)NC(SCC(=O)c2ccc(C)cc2)=C(C#N)C1c1ccco1 (centres undefined),?,-22,-21%,-18%,?,6.3µM*
Cc1nn(-c2ccccc2)c2c1C(c1ccco1)C(C#N)=C(N)O2 (centres undefined),14µM*,9,-25%,-7%,?,4%[46.1 µM]
COc1ccccc1NC(=O)Cn1c(=O)n(Cc2nc(-c3ccccc3)no2)c(=O)c2ccccc21,/,/,-23%,?,4%,/
COc1cccc(NC(=O)c2cc3c(-c4ccc(Cl)cc4)nn(C)c3s2)c1,/,/,?,16µM*,1%,/
COc1ccc(NS(=O)(=O)c2cc(OC)ccc2NC(=O)c2cc(C)oc2C)cc1,1%,-100*,?,?,?,-3%[46.1 µM]
O=C(NC1=NCCS1)C1CCCCC1,0%,/,7%,0%,0%,5%
Cc1nc(C)c(-c2csc(Nc3cccc(O)c3)n2)s1,?,/,18µM*[quencher],?,4.5µM*,54%
Cc1cccc(Nc2nc(N)c([N+](=O)[O-])c(NCc3ccco3)n2)c1,0%,56,?,?,?,-14%
CC1(C)Cc2ccccc2C(Nn2cnnc2)=N1,3%,9,1%,-4%,-8%,2%[46.1 µM]
N#C/C(=C\c1ccc(Sc2ccc(Cl)cc2)o1)c1nc2ccccc2[nH]1,-6%,1,7.1µM*[quencher],?,?,-48%
CS(=O)(=O)N(CC(=O)NCC1CCCO1)c1cc(Cl)cc(Cl)c1 (centres undefined),2%,47,-2%,4%,-3%,-7%[46.1 µM]
O=C(Cn1cnc2nc3c(cc2c1=O)CCCC3)N1CCN(c2ccccc2)CC1,/,/,-2%,8%,1%,/
COC(=O)C/C=C/C(C)C(OCc1cccc(Br)c1)C(C)C(OC)C1CCCCC1 (centres undefined),/,/,-7%[11.6 µM],-6%[11.6 µM],-13%[11.5 µM],/
CCn1cc(C(=O)Nc2ccc(F)c(F)c2)cn1,4%,-14,2%,-1%,-3%,15%
Cc1cc([N+](=O)[O-])c(C)cc1-c1ccc(/C=N/NC(=O)c2cccnc2)o1,-17%,/,?,?,7.1µM*,-26%
Cc1cc(C(c2ccc(C)o2)c2ccc(C)o2)c(O)c([N+](=O)[O-])c1,-21%,23,-26%,-6%,?,-14%[46.1 µM]
Cc1ccc2[nH]c(=O)c(CN(Cc3nnnn3C3CCCC3)C3CCCCC3)cc2c1,?,-100*,3%,5%,-9%,-8%[46.1 µM]
SMILES,KDM4E inh,PNC inhibitor,Tau fluor counter,Tau fibril FP,Tau ThT inhib,NPSR antagonist
COc1ccccc1-c1cc(C(=O)Nc2ccc(F)cc2F)no1,-5%,-27,3%,-12%,-7%,?
Oc1ccc(/C=N/NC(=S)Nc2cccnc2)c(O)c1,28µM*,37,-23%,?,?,-2%
CCOc1ccccc1NC(=O)COC(=O)CNS(=O)(=O)c1ccc(C)cc1,1%,-116*,-8%,4%,-4%,13%
Oc1ccccc1/C=N/Nc1ccccc1,-12%,61,25µM*[quencher],18%,?,34%
COC(=O)c1cc2oc3ccccc3c2n1Cc1ccc(Cl)cc1,/,/,?,-5%,?,/
Cc1ccc2[nH]c(=O)c(CNC(C)(C)C)cc2c1,?,-107*,0%,3%,-2%,-7%[46.1 µM]
Cc1ccc(S(=O)(=O)N/N=C/c2cccc(OC3CSC3)c2)cc1,-2%,-9,-26%,-12%,-5%,-7%
COc1ccc(N2C(=O)C(Cl)=C(N3CCCC3)C2=O)cc1,2%,?,-21%,?,?,-24%[46.1 µM]
COc1cc2c(cc1NC(=O)c1cccc([N+](=O)[O-])c1)oc1ccccc12,10%,-1,-6%,-2%,-8%,10µM*
Cc1ccc(/C=N\NC(=O)C2COc3cc4ccccc4cc3O2)o1 (centres undefined),?,-12,-26%,0%,?,-23%[46.1 µM]
CS(=O)(=O)N(CC(=O)NCC1CCCO1)c1cccc(Cl)c1 (centres undefined),-22%,/,-53%,-3%[2.34 µM],5µM*,-19%
O=C(Nc1ccc(Cl)c(-c2nc3ccccc3[nH]2)c1)c1ccc2c(c1)OCO2,51%,0,?,18µM*,?,-3%
O=C(N/N=C\c1ccc([N+](=O)[O-])o1)C1COc2ccccc2O1 (centres undefined),7%,/,-8%,2%,?,-22%
COCCN1C(=O)c2ccc(C(=O)Nc3nccs3)cc2C1=O,3%,-111*,2%,-3%,-3%,9%[46.1 µM]
COc1ccc(-n2cc(-c3ccccc3)nc2SC)cc1,-5%,-85*,-27%,-22%,?,-2%
COc1ccccc1NC(=O)COC(=O)c1ccccc1OCC(=O)Nc1ccc(SC(F)F)cc1,28%,15,-22%,-11%,-6%,-4%
O=[N+]([O-])c1cc([N+](=O)[O-])c2c(=Nc3ccccc3)n(-c3ccccc3)n(O)c2c1,?,/,16µM*[quencher],?,14µM*,?
O=C(CN1CC[n+]2c(-c3cccs3)csc21)c1ccc(-c2ccccc2)cc1,0%,/,22%,5%,27%,-23%
